Growth data for 38 molecules are collected here from PubChem BioAssay (NCI).

Each structure is given as a SMILES string. Compounds without any hit were thinned out: in the full panel of roughly 83,000, 20% have a hit.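 96-well plates, one dose, 48 hours. Percent growth reported; active if below 10.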 A number with no mark means an inactive call. The source made the active and inactive calls.

The subject of this assay is U251 CNS. Kind of assay: NCI-60 one-dose screen, 48 h (100 = growth as untreated, 0 = no growth, -100 = all killed). To be noted: 10 µM unless noted.
`O=C1NC(=O)c2c1c1c3cc(Br)ccc3[nH]c1c1oc3ccc(F)cc3c21`: the growth was -55.5% (active).

`C#CCOc1ccc(/C=N/Nc2nc(-c3ccc(F)cc3)cs2)cc1OC`: the growth was 89.4%.

Take `O=C1NC(=O)/C(=C/c2ccccc2OCc2cc3ccccc3nc2Cl)S1`: the growth is 58%.

For `Cc1ccc(NCC(=O)Cn2cc(COc3ccc(C=Nc4cnc5ccccc5c4)cc3)nn2)cc1`, the growth was 101%.

Consider `C/C(=N\N=C1/C(=O)Nc2ccccc21)c1ccc2c(c1)Nc1ccccc1S2`, for which the growth was 60.1%.

On to `C/C(=N\N=C1/C(=O)Nc2ccc(Cl)cc21)c1ccc2c(c1)Nc1ccccc1S2`, for which the growth was -32.1% (active).

On to `CCN(CC)c1ccnc(CNCCSC(c2ccccc2)(c2ccccc2)c2ccc(C)cc2)c1`, for which the growth is -93% (active).

As to `Cc1cc2c(cc1Cl)C(=O)/C(=C/c1ccccc1)O2`, the growth is 8.18% (active).

Turning to `COc1ccc(C(=O)/C=C/c2ccc(OCc3ccc(F)cc3)c(OC)c2)cc1OC`, the growth was 10.1%.

As to `COc1cc(OC)c2c3nc4cc(C)c(C)cc4nc3n(CCN(C)C)c2c1`, the growth was 87.7%.

Regarding `N=C1N=C(SCc2nc3ccccc3[nH]2)NC(=O)/C1=C/c1ccc(Cl)cc1`, the growth was 105%.

Turning to `COc1ccc(C2CC(c3ccc(S(=O)(=O)NCCNc4nc(Nc5ccc(F)cc5)nc(N(C)C)n4)cc3)=Nc3c(N)nc(N)nc3N2)cc1` (stereo not drawn), the growth is 64.5%.

Regarding `O=C(Cn1nc(-c2ccccc2)ccc1=O)N/N=C/c1ccc(N2CCOCC2)cc1`, the growth is 93.2%.

Regarding `CC1(C)CC[C@]2(C(=O)O)CC[C@]3(C)C(=CCC4[C@@]5(C)C[C@@H](O)[C@@H]6OC(c7cccc(Br)c7)OC[C@@]6(C)C5CC[C@]43C)C2C1` (stereo partly drawn), the growth was 22.9%.

`COc1ccc(C(=O)/C=C/c2ccc(OCc3ccccc3)c(OC)c2)cc1OC`: the growth was 10.1%.

With `O=C(N=Nc1c(O)[nH]c2ccc([N+](=O)[O-])cc12)c1ccc2nc(-c3ccccc3)[nH]c2c1`, the growth is 34.8%.

Consider `C/C(=N\N=C\c1cc([N+](=O)[O-])ccc1Cl)c1ccc2c(c1)Nc1ccccc1S2`, for which the growth is 7.09% (active).

With `C=C1CCC2C3(C)COC(c4ccc(F)cc4)OC3CCC2(C)C1C/C=C1/C(=O)OCC1O` (stereo not drawn), the growth was -94.4% (active).

As to `CCCSc1nc(NCCc2c[nH]c3ccccc23)c(C#N)c(-c2ccc(OC)cc2)n1`, the growth was 41.5%.

As to `N/C(=N\c1nc2ccccc2s1)NC(=O)Nc1ccccc1Br`, the growth is -53.3% (active).

In the case of `O=C(Cn1c2c(sc1=O)[C@H]1[C@@H](O)[C@@H](O)[C@H](O)[C@@H]1CS2)N1CCOCC1`, the growth was 99.2%.

Consider `COC(=O)/C=C/c1cccc2c1C(=O)NC(C)(c1cc3ccccc3oc1=O)N2` (stereo not drawn), for which the growth is 57.9%.

As for `Brc1ccc(-c2n(Cc3ccc4ccccc4c3)c(-c3ccccc3)c(-c3ccccc3)[n+]2Cc2ccc3ccccc3c2)cc1`, the growth is -97.8% (active).

With `COc1ccc(NC(=O)Cn2c3c(sc2=O)[C@H]2[C@@H](O)[C@@H](O)[C@H](O)[C@@H]2CS3)cc1`, the growth is 99.7%.

Consider `Cc1cc2nc3c4ccccc4n(CCCN(C)C)c3nc2cc1C`, for which the growth is 1.33% (active).

With `O=S(=O)(Nc1cccc(-n2cnc3cc(-c4ccc(O)cc4)ccc32)c1)C1CC1`, the growth is 17.6%.

`CN(C)c1ccnc(CNCCSC2(c3ccc(C(F)(F)F)cc3)c3ccccc3C=Cc3ccccc32)c1`: the growth is -77% (active).

Regarding `CN(C)c1nc(NCCNS(=O)(=O)c2ccc(C3=Nc4c(N)nc(N)nc4NC(c4ccc(C(F)(F)F)cc4)C3)cc2)nc(Nc2ccc(F)cc2)n1` (stereo not drawn), the growth was 0.0667% (active).

As to `O=C(NN1C(=O)/C(=C/C=C/c2ccc([N+](=O)[O-])o2)SC1=S)c1ccc(Cl)cc1`, the growth was -97.4% (active).

As to `COCOc1ccc2c(=O)c(C)c(C(=O)N[C@@H](Cc3ccccc3)C(O)C(=O)NCCc3ccc(OC)cc3)oc2c1` (stereo partly drawn), the growth was 106%.

On to `C#CCOc1cc(N(CC)CC)ccc1C(C(=O)NC(C)(C)C)N(C(=O)C1CCc2cc(F)ccc2O1)c1ccc(Br)cc1` (stereo not drawn), for which the growth is 87.2%.

`Cc1cc2nc3c4ccccc4n(CC4=NCCN4)c3nc2cc1C`: the growth is -72.5% (active).

Regarding `Cn1cc(-c2nc(N)nnc2-c2c[nH]c3ccc(F)cc23)c2cccnc21`, the growth is 35.7%.

Take `COc1ccc(N2N=C(c3ccc4c(c3)OCO4)CC2c2cccc(NC(=O)CCNS(=O)(=O)c3ccc(Cl)cc3)c2)cc1` (stereo not drawn): the growth is 29.5%.

With `Cc1nc(Nc2ccccn2)sc1C(=O)CC(SCC(=O)Nc1ccc(Cl)cc1)c1ccccc1F` (stereo not drawn), the growth was -21.1% (active).

With `Cc1cccc(-c2nc(Nc3ccc(C)c(S(N)(=O)=O)c3)c3ccccc3n2)c1`, the growth is 29.4%.

Consider `CN(C)CCn1c2ccccc2c2nc3cc(C(F)(F)F)ccc3nc21`, for which the growth is 38.1%.

`S=C(Nc1ccccc1)Nc1ccc(OCc2nc3ccccc3[nH]2)cc1`: the growth was 34.5%.
